# Arbovirus inh: antivirals against arbovirus infection, primary screen, cell-based, full library, 10K replicate subset | arbovirus infection cell-based antiviral screen | AID 1251, 2008 | 200,000 tested, 0.37% active | inhibition, % at 10 µM; in the data active = inhibition above about 30%
# Mcl1 Noxa PPI: Mcl-1/Noxa binding inhibitors, primary screen, biochemical, TR-FRET, 1536-well | AID 1022, 2008 | inhibition, % at 21.7 µM | 220,000 tested, 1.5% active | TR-FRET Mcl-1/Noxa peptide binding, 2 h;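 active = compounds that cut the protein-peptide binding signal by more than 50% relative to plate controls in a single-dose test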;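 note: His-tagged Mcl-1 with rhodamine Noxa BH3 peptide and terbium anti-His antibody; 0% = Mcl-1 plus Noxa peptide wells and 100% = peptide-only wells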
# Target sequence (Q07820 whole entry, looked up): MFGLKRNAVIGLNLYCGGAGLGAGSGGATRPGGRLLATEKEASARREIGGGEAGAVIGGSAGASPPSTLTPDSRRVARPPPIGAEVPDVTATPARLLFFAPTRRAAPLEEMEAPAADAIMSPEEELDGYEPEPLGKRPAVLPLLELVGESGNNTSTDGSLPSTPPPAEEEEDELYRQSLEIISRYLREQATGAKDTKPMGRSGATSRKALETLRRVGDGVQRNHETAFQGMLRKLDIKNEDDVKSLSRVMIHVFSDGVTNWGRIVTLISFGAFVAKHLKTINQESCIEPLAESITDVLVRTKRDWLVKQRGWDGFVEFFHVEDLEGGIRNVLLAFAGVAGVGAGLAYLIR
# 14-3-3 Bad PPI: inhibitors of 14-3-3 zeta/Bad binding, primary screen, biochemical, TR-FRET, bovine 14-3-3 zeta; TR-FRET 14-3-3zeta/Dy647-pBad peptide displacement, 1 h; AID 781, 2007; 220,000 tested, 0.71% active; inhibition, % at 21.7 µM;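 active = inhibition above about 70%, limit read from the data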;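 note: 0% = full 14-3-3 plus peptide FRET controls and 100% = background without 14-3-3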
# Target sequence (P63103 whole entry, looked up): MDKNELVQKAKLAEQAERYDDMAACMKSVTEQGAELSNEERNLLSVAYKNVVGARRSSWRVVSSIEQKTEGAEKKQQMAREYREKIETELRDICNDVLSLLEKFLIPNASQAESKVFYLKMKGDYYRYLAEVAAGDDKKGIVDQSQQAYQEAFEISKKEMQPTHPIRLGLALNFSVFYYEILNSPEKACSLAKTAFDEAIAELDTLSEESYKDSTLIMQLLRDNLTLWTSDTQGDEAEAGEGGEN
# Mcl1-Bid inh: Mcl-1/Bid binding inhibitors, primary screen, biochemical, TR-FRET, 1536-well | Induced myeloid leukemia cell differentiation protein Mcl-1 (Homo sapiens), Q07820 | TR-FRET Mcl-1/Bid-Dy647 peptide binding | inhibition, % at 21.7 µM | 220,000 tested, 0.97% active | AID 1021, 2008;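 active = compounds that cut the binding signal by more than half at the single screening dose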;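 note: His-tagged Mcl-1 with europium anti-His antibody binding Bid BH3 peptide; 0% = Mcl-1 plus peptide wells and 100% = peptide-only wells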
# Bim-Mcl-1: inhibitors of Bim peptide binding to Mcl-1, primary screen, biochemical, bead-based flow cytometry, multiplex. Induced myeloid leukemia cell differentiation protein Mcl-1 (Homo sapiens), Q07820. Bim peptide-Mcl-1 binding. inhibition, % at 10 µM. 190,000 tested, 0.1% active. AID 1009, 2008; in the data active = inhibition above about 40%;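 note: 0% = no compound tracer wells and 100% = peptide blocker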
# The depositor's hits bear a star; . = not tested or not shown; [ ] = dose if it differs, or a comment. Hits are enriched below; roughly 3% of the tested compounds scored in any of these assays.
SMILES,Arbovirus inh,Mcl1 Noxa PPI,14-3-3 Bad PPI,Mcl1-Bid inh,Bim-Mcl-1
COc1cc(/C=C2\SC(=S)N(Nc3ccccc3)C2=O)ccc1O,-23,30,-16,-5,-3
COc1ccc(NC2=CC(=O)CC(c3ccccc3)C2)cc1 (centres undefined),-7,7,-2,-14,2
COc1cc(C(c2nnnn2C(C)(C)C)N2CCN(c3nc4ccccc4s3)CC2)ccc1O (centres undefined),9,73*,-10,4,10
Cc1ncc(CO)c(/C=N/NC(=O)c2cc(O)c(O)c(O)c2)c1O,0,67*,-2,-66,4
CC(C)Nc1ccc(C(CC(N)=O)NC(=O)c2ccc(Br)cc2)cc1[N+](=O)[O-] (centres undefined),.,2,6,65*,.
CCCCNC(=O)c1ccc(S(=O)(=O)c2ccc(Cl)cc2)c(NC(C)=O)c1,0,11,72*,-7,-1
CN(C)CCCN(CCCN(C)C)C(=S)Nc1ccc(S(=O)(=O)N2CCOCC2)cc1,.,5,3,-30,.
COc1cccc(/C=C/C(=O)c2ccc(NC3=NCCCS3)cc2)c1,-33,57*,3,9,-25
CC1=C(C#N)C(=O)NC(=O)/C1=C\c1ccc(-c2cc(C)c(C)cc2[N+](=O)[O-])o1,34*,100*,64,92*,1
COc1ccc2nc(NC(=O)c3ccc(-c4cccc([N+](=O)[O-])c4)o3)sc2c1,-12,62*,65,79*,10
O=C(Cc1ccc(Cl)cc1)Nc1ccc(CN2CCCCC2)cc1,.,6,-7,-9,.
CC(C)CC1NC(=O)N(CC(=O)N2c3ccccc3NC(=O)C2(C)C)C1=O (centres undefined),1,82*,-10,-29,0
O=C(O)[C@H](Cc1ccccc1)N1Cc2ccccc2C1=O,5,19,63,72*,0
COc1cc(/C=C2\SC(=S)N(C(Cc3ccccc3)C(=O)O)C2=O)ccc1O (centres undefined),.,19,10,56*,.
O=C(COC(=O)c1c(F)cccc1F)Nc1ccc2[nH]c(=O)[nH]c2c1,3,72*,-1,-33,4
Cc1cc(C)c(S(=O)(=O)NCC(=O)NCc2ccccn2)c(C)c1,-1,11,-6,0,-5
COc1ccc(N2CCN(C(c3cc(OC)ccc3OC)c3nnnn3CC3CCCO3)CC2)cc1 (centres undefined),4,60*,51,15,-1
COC(=O)CSc1nc(C)c(C)c(C)c1C(N)=O,9,25,-3,70*,0
Nc1ccccc1-c1nnc(-c2ccccc2N)n1N,2,4,-6,-41,-10
COc1cc(OC)c(C(=O)CCCN2CCCC2)c(OC)c1,6,26,5,0,-2
N#C/C(=C\c1ccc(N2CCCCC2)c([N+](=O)[O-])c1)c1nn(-c2ccccc2)c(N)c1C#N,1,14,-4,-6,-6
COc1cc(/C=C/C(=O)OCC(=O)c2c[nH]c3ccccc23)ccc1OC(F)F,2,7,-5,-2,-1
CCOc1cccc2cc(C(C)=O)oc12,0,12,-21,-4,-2
CCCn1c(=S)[nH]c2cc(Cl)ccc21,.,3,-2,-150,.
CC(C)(C)c1nc(NCCN2CCOCC2)c2nnn(Cc3ccccc3Cl)c2n1,8,-1,9,-1,41*
SMILES,Arbovirus inh,Mcl1 Noxa PPI,14-3-3 Bad PPI,Mcl1-Bid inh,Bim-Mcl-1
Cc1c(N=C2NN=C(c3c[nH]c4ccccc34)CS2)c(=O)n(-c2ccccc2)n1C,.,12,-9,-52,.
O=C(NCc1ccco1)c1sc(=S)n2c1[nH]c(=O)c1ccccc12,2,73*,43,-30,-2
CNS(=O)(=O)c1cccc(C(=O)OCC(=O)Nc2ccc(OC)cc2[N+](=O)[O-])c1,-2,0,-11,-9,-2
COc1ccc2oc(=O)c(/C(C)=N/Nc3nc(-c4cc(C)ccc4C)cs3)cc2c1,3,-13,-9,-18,-4
O=C(Cn1cncn1)N/N=C/c1ccccc1O,.,-47,-8,-77,.
Cc1nc2nc(SCc3ccc([N+](=O)[O-])cc3)[nH]c2cc1Br,.,-4,4,-9,.
Cc1ccc2nc(NC(=O)CN3C(=O)C4CC=CCC4C3=O)sc2c1 (centres undefined),20,13,1,4,0
COCCCN(C(=O)Nc1cccc(Cl)c1)C(C)c1ccccn1 (centres undefined),3,10,73*,-8,-3
Nc1[nH]n(-c2ccccc2)c(=O)c1N=Nc1ccc2ncsc2c1,.,63*,-3,-18,.
CN(c1ccc(O)cc1)c1nc(-c2cccs2)cs1,1,2,-6,-32,0
COc1cc(/C=C/C(=O)OCC(=O)Nc2ccc(C)cc2[N+](=O)[O-])ccc1O,-4,55*,35,-36,3
Cc1ccc(S(=O)(=O)/N=C2/C=C(Sc3ncn[nH]3)C(=O)c3ccccc32)c(C)c1,-32,94*,66,26,11
CCCCC(=O)Nc1cccc(NC(=O)c2ccc3c(c2)OCO3)c1,-13,24,-3,63*,-3
O=C(CSc1ncnc2c1cnn2-c1ccccc1)Nc1ccccc1,-3,8,5,-34,0
Cc1ccnc(NS(=O)(=O)c2ccc3c(c2)CCO3)c1,.,14,5,-31,.
CC1CC(C)CN(c2nc(NCc3ccco3)nc(N)c2[N+](=O)[O-])C1 (centres undefined),33*,1,-2,-15,-8
COc1cc(Nc2ncnc(N)n2)cc(OC)c1,.,0,0,-8,.
CC(=O)OCC(=O)Nc1ccccc1OC(F)F,11,15,-25,-32,0
CC1CC1C(=O)Nc1nc(-c2ccc(Cl)s2)cs1 (centres undefined),44*,13,-10,-14,2
Cc1ccc[n+](-c2nc3ccccc3nc2C(=C=[N-])C#N)c1,-4,-1,-5,-47,0
O=C(N/N=C/c1ccc(F)cc1)c1cc(-c2ccc3c(c2)OCO3)n[nH]1,.,-9,8,4,.
O=CNCC(=O)NCCc1ccc(Cl)cc1,37*,17,6,-27,-4
Cc1cc(O)c(C(C)C)cc1N=Nc1ccccc1C(=O)O,.,19,0,-75,.
CCCCOc1ccccc1NC(=O)CC1SC(=NCC)N(CC)C1=O (centres undefined),1,-3,76*,-27,-3
CCOC(=O)C(=CNc1ccc2c(c1)nnn2-c1ccc(Cl)cc1)C(=O)OCC,-37,11,3,7,-4
Cn1cnnc1SCC(=O)Nc1sc2c(c1C(N)=O)CCC2,-29,100*,16,-64,-1
